Test results taken from PubChem BioAssay (NCATS).
Inconclusive results are not listed. Entries that show only a call come without a potency. Calls of active or inactive are those of the source. Calls follow the shape of the dose curve; as a rule, active = well fitted inhibition curve with a large enough effect; inconclusive = small, poorly fitted or top-dose-only effect; inactive = flat fitted curve, though single readings scatter.

What follows are compounds tested against Calcium and integrin-binding protein 1 (Homo sapiens) (UniProt Q99828) (assay: Primary qHTS for Identification of Calcium Integrin Binding Protein 1 (CIB1) Competitor (AID 1508620;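 also: GST tagged CIB1 binding a fluorescein labelled alphaIIb integrin peptide tracer; top concentration of the series differs between compounds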)). Details: CIB1-GST / FITC-alphaIIb peptide fluorescence polarization; series mostly up to 114 µM.
Chain of Calcium and integrin-binding protein 1 (Homo sapiens) (Q99828 whole entry, looked up): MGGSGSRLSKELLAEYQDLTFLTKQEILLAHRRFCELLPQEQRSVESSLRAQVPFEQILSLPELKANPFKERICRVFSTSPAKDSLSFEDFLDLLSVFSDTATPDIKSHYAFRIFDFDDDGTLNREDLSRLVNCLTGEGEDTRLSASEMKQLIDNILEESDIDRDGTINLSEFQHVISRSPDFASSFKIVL
How it was run: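 Fluorescence polarization competition: CIB1-GST (1 uM final) preincubated with compound 15 min at room temperature, then FITC-labeled alphaIIb peptide (100 nM final) added for another 15 min. Polarization read at Ex 480/Em 540.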
`COc1cccc(C(=O)NC2CCN(C#N)CC2)c1` was tested, and the Potency was “inactive”.
In the case of `COc1ccc(C(=O)c2ccc(-c3no[n+]([O-])c3C#N)cc2)cc1`, the Potency is reported as “inactive”.
With `COc1ccc([S+](=O)([O-])N2CCCN([S+](=O)([O-])c3ccc(OC)c(NC(C)=O)c3)CC2)cc1NC(C)=O` the Potency was “inactive”.
`COC(=O)c1ccc(OC(C)=O)c2ncccc12` was tested, and the Potency was “inactive”.
`Cc1cc(-c2nnc3n2CCC3)c(C)n1-c1ccccc1` was tested, and the Potency was “inactive”.
In the case of `COc1cccc(C2c3c(ncn(-c4ccc(C(C)(C)C)cc4)c3=N)Oc3ccc4ccccc4c32)c1` (stereo unspecified), the Potency is reported as “inactive”.
With `O=C(Cc1ccc(Cl)c(Cl)c1)Nc1ccc([S+](=O)([O-])Nc2cccc([N+](=O)[O-])c2)cc1` the Potency was “inactive”.
`Fc1cnc(-c2ccccc2C(F)F)nc1NCc1ccc(-c2cccnc2)cc1` was tested, and the Potency was “inactive”.
For `CC(C)(Nc1nc(-c2ccccc2C(F)(F)F)nc2ccccc12)c1ccc(-c2cccc(C(F)(F)F)c2)cc1`, the Potency was “inactive”.
With `O=C(COC(=O)CNC(=O)c1ccccc1Cl)Nc1ccccc1Cl` the Potency was “inactive”.
In the case of `COCCCc1cc(F)c(S(=O)(=O)N2CCN(S(=O)(=O)c3ccc4c(c3)OCCO4)CC2)cc1F`, the Potency is reported as “inactive”.
In the case of `COc1ccc(C2c3c(nc(Cc4ccccc4)[nH]c3=O)Oc3ccc4ccccc4c32)cc1OC` (stereo unspecified), the Potency is reported as “inactive”.
With `Cc1cccc(-n2cnc3cc(C(=O)N4CC(C)CC(C)C4)ccc32)c1` (stereo unspecified) the Potency was “inactive”.
In the case of `COC(=O)c1ccc(O)c2ncc(NC3CCNCC3)cc12`, the Potency is reported as “inactive”.
In the case of `Cc1ccc(OCCn2c(CCNC(=O)c3cccc4ccccc34)nc3ccccc32)cc1`, the Potency is reported as “inactive”.
In the case of `N#Cc1cccc(Nc2ncc(-c3cccc4ccccc34)o2)c1`, the Potency is reported as “inactive”.
